A short description of test [1]: A High-Content qHTS Against Drug Library for the Identification of Small Molecules that Inhibit DYT1 Early Onset Primary Dystonia-Associated Cell Pathology (AID 1645839; calls by dose curve). Conditions: HEK293 Flp-In EGFP-delE TorsinA, punctate imaging, 48 h; series mostly up to 46.1 µM. The method, boiled down: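 Readout: %pathology, the punctate EGFP-TorsinA distribution from imaging, as the primary channel and cell count as the toxicity counterscreen. HEK293 Flp-In cells expressing delE TorsinA were induced with tetracycline and treated with compound for 48 h.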

Another test deals with Papain (Carica papaya) (UniProt P00784). Put plainly: Primary qHTS assay for inhibitors of the protease papain (AID 1645873).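 Further: papain turnover of Z-FR-AMC read as the AMC fluorescence gain over 10 min.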 Further: potency means the concentration at half of the fitted maximal effect. The note with it: papain Z-FR-AMC cleavage, AMC fluorescence; series mostly up to 49.8 µM.
Test [2] is described as follows: Primary qHTS for inhibitors of nuclear receptor binding SET domain protein 2 (NSD2) in an isogenic RCH-ACV NSD2 p.E1099K mutant (9B) (AID 1645876). Further: nearly all actives have a fitted effect of over 70% in size. Further: potency means the concentration at half of the fitted maximal effect. The note with it: RCH-ACV NSD2 E1099K (9B) viability, CellTiter-Glo, 72 h; series mostly up to 44.9 µM.
Test [3] has as its target Cytochrome P450 2C9 (Homo sapiens) (UniProt P11712). The test can be described thus: Cytochrome P450 family 2 subfamily C member 9 (CYP2C9) small molecule antagonists: luciferase biochemical (cell-free) qHTS assay (AID 1645842; active means well fitted curve in the direction sought with a large enough effect in the repeat runs; an effect the other way counts as inactive or inconclusive; further: nearly all actives have a fitted effect of over 55% in size; further: potency means the concentration at half of the fitted maximal effect). The note with it: P450-Glo CYP2C9 enzyme assay, luciferin luminescence; series mostly up to 57.4 µM. The gist of the method:
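Luminescence, after 20 min with luciferin detection reagent, reflected CYP2C9 turnover during a 1 h NADPH-driven reaction at 37C. Enzyme-substrate mix contained 0.4% bovine serum albumin and was preincubated with compound 10 min at room temperature.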
A general note: qHTS replaces the single test concentration by a dilution series.

The target of test [4] is Cytochrome P450 2D6 (Homo sapiens) (UniProt P10635). Put plainly: Cytochrome P450 family 2 subfamily D member 6 (CYP2D6) small molecule antagonists: luciferase biochemical (cell-free) qHTS assay (AID 1645840; active means well fitted curve in the direction sought with a large enough effect in the repeat runs; an effect the other way counts as inactive or inconclusive; further: nearly all actives have a fitted effect of over 55% in size; further: potency means the concentration at half of the fitted maximal effect). The note with it: P450-Glo CYP2D6 enzyme, luciferin luminescence, 1 h; series mostly up to 57.4 µM. The method, boiled down:
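P450-Glo luminescent screen: recombinant CYP2D6 enzyme–proluciferin substrate mix preincubated with compound 10 min at room temperature, then NADPH regeneration added for 1 h at room temperature. Detection reagent added for 20 min; luciferin light read as relative luminescence units.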

The nature of test [5]: Primary qHTS for inhibitors of nuclear receptor binding SET domain protein 2 (NSD2) in an RCH-ACV wild type WT cells (2C) (AID 1645877). Further: nearly all actives have a fitted effect of over 70% in size. Further: potency means the concentration at half of the fitted maximal effect. Conditions: RCH-ACV (leukaemia line) NSD2 WT (2C) viability, CellTiter-Glo, 72 h; series mostly up to 44.9 µM.
The target in test [6] is Rap guanine nucleotide exchange factor 3 (Homo sapiens) (UniProt O95398). Put plainly: Confirmatory qHTS for agonist of cAMP-regulated guanine nucleotide exchange factor 3 (EPAC1) (AID 1645881).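 Further: EPAC1 catalysed release of BODIPY-GDP from Rap1B seen as fluorescence loss; nearly all actives have a fitted effect of over 75% in size.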 The note with it: EPAC1 Rap1B BODIPY-GDP exchange fluorescence; series mostly up to 154 µM.
The target is the same in test [7]. The test can be described thus: Confirmatory qHTS for antagonist of cAMP-regulated guanine nucleotide exchange factor 3 (EPAC1) (AID 1645880). Further: nearly all actives have a fitted effect of over 55% in size. Further: potency means the concentration at half of the fitted maximal effect. The note with it: EPAC1 Rap1B-BODIPY-GDP exchange, fluorescence; series mostly up to 115 µM. The gist of the method: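 Nucleotide exchange uses 100 nM EPAC1, 250 nM RAP1B-BODIPY-GDP and 50 uM GDP, with compounds in a concentration-titration series. After 5 min at room temperature, fluorescence (480 nm ex/540 nm em) is read every 5 min for 30 min. Data are normalized to control ATA and DMSO.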

The target in test [8] is N-terminal Xaa-Pro-Lys N-methyltransferase 1 (Homo sapiens) (UniProt Q9BV86). Put plainly: Confirmatory qHTS for Inhibitors of N-terminal methyltransferase 1 (NTMT1): MTaseGlo Assay (AID 1645874). Further: potency means the concentration at half of the fitted maximal effect; nearly all actives have a fitted effect of over 65% in size. Conditions: NTMT1 enzyme, MTase-Glo SAH luminescence. The method, boiled down:
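Preincubation of NTMT1 (125 nM) plus SAM (100 uM) with test compounds lasted 15 min; methylation of 1 uM SPKRIA then proceeded 30 min in the dark at room temperature. Luciferase signal reported SAH produced.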

“And” between values parts separate entries of the source, which are not always exact repeats. Identical values can stand only once. Inconclusive results are not listed. Some compounds were tested as several samples or in several runs, with calls that do not always agree. The source made the active and inactive calls. Unless noted, the call rests on the fitted dose curve; in most records, active means well fitted curve in the direction sought with a large enough effect; inconclusive means small, poorly fitted or top-dose-only effect, or another doubt; inactive means no such curve, though single readings can be large; an effect the other way counts as inactive or inconclusive.

Chain of Papain (Carica papaya) (P00784 whole entry, looked up, the tested form may be a part): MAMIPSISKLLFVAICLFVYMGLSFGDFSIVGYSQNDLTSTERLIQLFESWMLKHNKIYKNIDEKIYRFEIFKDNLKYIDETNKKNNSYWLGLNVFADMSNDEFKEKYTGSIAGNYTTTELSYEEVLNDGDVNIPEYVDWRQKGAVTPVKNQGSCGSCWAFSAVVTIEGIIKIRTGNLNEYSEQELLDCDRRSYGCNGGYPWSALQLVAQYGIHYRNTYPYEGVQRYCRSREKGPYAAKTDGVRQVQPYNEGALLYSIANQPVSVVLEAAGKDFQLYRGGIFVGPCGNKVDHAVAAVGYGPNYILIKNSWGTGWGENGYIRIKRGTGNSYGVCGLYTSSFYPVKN
Chain of Cytochrome P450 2C9 (Homo sapiens) (P11712 whole entry, looked up): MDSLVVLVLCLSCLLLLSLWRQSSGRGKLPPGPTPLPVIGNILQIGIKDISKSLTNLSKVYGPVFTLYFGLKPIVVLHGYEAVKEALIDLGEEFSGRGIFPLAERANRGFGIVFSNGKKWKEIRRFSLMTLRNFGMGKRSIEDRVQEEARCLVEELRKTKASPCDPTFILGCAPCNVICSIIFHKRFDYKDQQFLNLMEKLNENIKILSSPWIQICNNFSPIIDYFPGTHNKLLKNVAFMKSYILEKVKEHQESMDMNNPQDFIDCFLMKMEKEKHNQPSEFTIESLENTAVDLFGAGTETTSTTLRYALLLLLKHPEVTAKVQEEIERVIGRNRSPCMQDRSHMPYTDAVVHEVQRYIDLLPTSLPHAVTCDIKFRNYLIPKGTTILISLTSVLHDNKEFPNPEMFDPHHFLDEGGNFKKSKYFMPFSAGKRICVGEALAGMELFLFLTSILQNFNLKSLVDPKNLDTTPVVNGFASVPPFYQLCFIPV
Chain of Rap guanine nucleotide exchange factor 3 (Homo sapiens) (O95398 whole entry, looked up): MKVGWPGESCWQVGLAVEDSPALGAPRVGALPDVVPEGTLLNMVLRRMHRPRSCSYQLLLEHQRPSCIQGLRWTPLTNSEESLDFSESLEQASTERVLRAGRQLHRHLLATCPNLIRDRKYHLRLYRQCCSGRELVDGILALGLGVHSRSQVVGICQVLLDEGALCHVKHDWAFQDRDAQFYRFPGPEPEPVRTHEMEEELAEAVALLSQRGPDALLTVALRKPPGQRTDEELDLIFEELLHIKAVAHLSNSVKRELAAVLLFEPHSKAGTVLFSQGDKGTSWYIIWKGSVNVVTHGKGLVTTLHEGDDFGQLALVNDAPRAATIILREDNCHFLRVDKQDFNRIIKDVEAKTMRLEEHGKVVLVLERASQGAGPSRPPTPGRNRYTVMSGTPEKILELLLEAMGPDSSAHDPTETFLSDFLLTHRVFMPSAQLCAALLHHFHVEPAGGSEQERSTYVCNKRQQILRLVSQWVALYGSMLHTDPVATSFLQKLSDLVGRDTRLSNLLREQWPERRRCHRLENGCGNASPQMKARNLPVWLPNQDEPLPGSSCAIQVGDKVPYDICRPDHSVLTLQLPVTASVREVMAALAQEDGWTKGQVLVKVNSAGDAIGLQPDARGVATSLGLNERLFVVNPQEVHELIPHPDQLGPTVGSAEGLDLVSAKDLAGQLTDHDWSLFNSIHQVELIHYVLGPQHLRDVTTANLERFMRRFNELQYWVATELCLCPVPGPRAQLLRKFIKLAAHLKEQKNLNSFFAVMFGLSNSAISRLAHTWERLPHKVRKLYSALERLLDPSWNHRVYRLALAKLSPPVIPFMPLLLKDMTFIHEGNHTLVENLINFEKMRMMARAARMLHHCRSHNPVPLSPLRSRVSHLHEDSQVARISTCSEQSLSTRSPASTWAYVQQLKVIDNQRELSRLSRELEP
Chain of Cytochrome P450 2D6 (Homo sapiens) (P10635 whole entry, looked up): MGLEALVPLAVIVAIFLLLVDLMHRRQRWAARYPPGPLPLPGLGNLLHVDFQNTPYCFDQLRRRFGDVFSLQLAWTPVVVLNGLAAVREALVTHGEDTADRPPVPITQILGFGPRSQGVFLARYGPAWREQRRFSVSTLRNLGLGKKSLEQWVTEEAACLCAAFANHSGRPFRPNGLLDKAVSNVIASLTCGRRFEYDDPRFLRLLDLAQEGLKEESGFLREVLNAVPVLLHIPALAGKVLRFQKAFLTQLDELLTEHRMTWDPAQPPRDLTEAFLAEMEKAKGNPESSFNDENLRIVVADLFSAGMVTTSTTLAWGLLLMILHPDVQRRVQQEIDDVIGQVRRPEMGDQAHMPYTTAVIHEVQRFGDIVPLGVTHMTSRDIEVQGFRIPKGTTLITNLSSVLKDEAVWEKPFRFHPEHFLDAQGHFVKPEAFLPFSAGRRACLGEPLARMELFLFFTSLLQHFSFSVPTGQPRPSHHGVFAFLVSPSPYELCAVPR
Chain of N-terminal Xaa-Pro-Lys N-methyltransferase 1 (Homo sapiens) (Q9BV86 whole entry, looked up): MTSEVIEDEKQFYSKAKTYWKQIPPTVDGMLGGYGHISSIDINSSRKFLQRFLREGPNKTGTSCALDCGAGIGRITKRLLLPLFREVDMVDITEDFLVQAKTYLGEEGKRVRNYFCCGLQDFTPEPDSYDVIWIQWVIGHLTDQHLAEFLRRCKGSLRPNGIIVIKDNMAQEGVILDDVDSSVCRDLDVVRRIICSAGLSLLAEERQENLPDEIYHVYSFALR

For the compound `CCN(CC)CCOC(=O)C1(C2CCCCC2)CCCCC1`, the Potency result (in test [1]; with Papain (Carica papaya); in test [2]) was “inactive” throughout.
Consider `CC(C(O)c1ccc(O)cc1)N1CCC(Cc2ccccc2)CC1` (centres undefined), for which the Potency entry (in test [1]; in [3]; with Papain (Carica papaya)) was “inactive” in each case.
Consider `c1ccc(CN(CC2=NCCN2)c2ccccc2)cc1`, for which the Potency result in test [1], in test [2] and in [5] was “inactive” in each case. Moreover, in [4], the Potency is 1.74 µM (active).
On to `CC(C)(C(=O)O)c1ccc(C(O)CCCN2CCC(C(O)(c3ccccc3)c3ccccc3)CC2)cc1` (centres undefined), for which the Potency result (in [1]; with Papain (Carica papaya)) was “inactive” each time.
As for `CNCC(O)c1ccc(O)c(O)c1` (centres undefined), the Potency entry (in test [1]; in test [3]; in the test with Papain (Carica papaya); in [2]) was “inactive” throughout.
Consider `CCCCOc1cc(C(=O)OCCN(CC)CC)ccc1N`, for which the Potency entry in [1], in test [3] and in [2] was “inactive” in each case.
Turning to `CCOC(CN1CCN(CC(C)C(=O)c2ccccc2)CC1)c1ccccc1` (centres undefined), the Potency entry in [1] and in test [2] was “inactive” each time. In addition, the figures for the Potency in test [4] and in test [5] were 0.0952 µM (active) and 14.5 µM (active), respectively.
For the compound `CC(CN1c2ccccc2Sc2ccccc21)N(C)C` (centres undefined), the figures for the Potency in test [4] and in test [2] were 2.45 µM (active) and 16.8 µM (active), respectively. Besides, the Potency entry (in test [3]; in the test with Papain (Carica papaya)) was “inactive” throughout.
Consider `COc1ccc2cc1Oc1ccc(cc1)C[C@H]1c3c(cc4c(c3Oc3cc5c(cc3OC)CCN(C)[C@@H]5C2)OCO4)CCN1C`, for which the Potency in test [4] was 17.4 µM (active); in test [2], 8.41 µM (active) and 9.16 µM (active); in [5] it was 9.44 µM (active) and 9.16 µM (active).
Regarding `CCCCCCCCCCCCCCCC(=O)NCCO`, the Potency entry in [1], in [2] and in test [5] was “inactive” throughout.
Take `Cc1c(O)cccc1C(=O)N[C@@H](CSc1ccccc1)[C@H](O)CN1C[C@H]2CCCC[C@H]2C[C@H]1C(=O)NC(C)(C)C`: the Potency was 3.47 µM (active) in [4], 15.5 µM (active) in test [3], 15 µM (active) in [2] and 16.8 µM (active) in [5]. Moreover, the Potency entry in the test with Papain (Carica papaya) is “inactive”.
On to `Cc1c(Cl)cccc1Nc1ccccc1C(=O)O`, for which the Potency entry in [4] and in [6] was “inactive” each time.
For `Cc1cc(C(C#N)c2ccc(Cl)cc2)c(Cl)cc1NC(=O)c1cc(I)cc(I)c1O` (centres undefined), the Potency in [4] was 11 µM (active); in [3], 21.9 µM (active).
For the compound `CNCCCC1c2ccccc2C=Cc2ccccc21`, the Potency in test [4] was 3.09 µM (active). The Potency result (in test [3]; in the test with Papain (Carica papaya)) was “inactive” throughout.
Take `CC[C@H]1CN2CCc3cc(OC)c(OC)cc3[C@@H]2C[C@@H]1C[C@H]1NCCc2cc(OC)c(OC)cc21`: the Potency entry (in test [4]; in [3]; with Papain (Carica papaya)) was “inactive” each time. The Potency in test [2] was 84.1 nM (active) and 132 nM (active); in test [5], 59.6 nM (active) and 118 nM (active).
Regarding `CCCCN(CCCC)CC(O)c1cc(Cl)cc2c1-c1ccc(Cl)cc1/C2=C/c1ccc(Cl)cc1` (centres undefined), the Potency is 0.347 µM (active) in test [4], 21.9 µM (active) in [3], 15 µM (active) in test [2] and 13.3 µM (active) in test [5]. The Potency result with Papain (Carica papaya) is “inactive”.
Regarding `CCCc1c(OCCCCc2nn[nH]n2)ccc(C(C)=O)c1O`, the Potency was 0.138 µM (active) in test [3]; 55.9 µM (active) and inactive in [7]. Moreover, the Potency entry in test [6] is “inactive”.
For `COc1ccc2c(c1)C(=O)N(CCc1ccc(S(=O)(=O)NC(=O)NC3CCCCC3)cc1)C(=O)C2(C)C`, the Potency in test [3] was 13.8 µM (active).
On to `CC(C)NC[C@H](O)c1ccc(O)c(O)c1`, for which, in the test with Papain (Carica papaya), the Potency is 1.12 µM (active) and inactive.
For `O=C(O)c1ccccn1`, the Potency result in [1], in [2] and in test [5] was “inactive” in each case.
As for `CCN(CC)CCCC(C)Nc1c2ccc(Cl)cc2nc2ccc(OC)cc12` (centres undefined), the Potency in [4] was 0.0776 µM (active); with Papain (Carica papaya), 17.8 µM (active); in [2] it was 7.42 µM (active); in test [5], 5.25 µM (active). Also, the Potency entry in test [3], in test [7] and in test [6] was “inactive” each time.
Take `NC1CCN(c2cccc(Cl)n2)CC1`: the Potency in test [4] is 1.55 µM (active). For the same compound, the Potency entry in test [3], in [2] and in test [5] was “inactive” throughout.
As for `CCN(CC)CCNC(=O)c1c(C)[nH]c(/C=C2\C(=O)Nc3ccc(F)cc32)c1C`, the Potency entry in test [3] is “inactive”. The Potency is 30.8 µM (active) in test [8]; 3.76 µM (active) and 3.32 µM (active) in test [2]; 2.99 µM (active) and 3.72 µM (active) in test [5].
For the compound `CN(C)CCC=C1c2ccccc2CCc2ccccc21`, in test [4], the Potency is 5.49 µM (active) and 9.52 µM (active). For the same compound, the Potency entry (in [3]; with Papain (Carica papaya)) was “inactive” each time.
For `CSc1ccc2c(c1)N(CCC1CCCCN1C)c1ccccc1S2` (centres undefined), the Potency entry (in [3]; with Papain (Carica papaya)) was “inactive” in each case. Also, the figures for the Potency in [2] and in test [5] were 5.96 µM (active) and 3.76 µM (active), respectively.
Regarding `CSc1ccc2c(c1)C(N1CCN(C)CC1)Cc1ccccc1S2` (centres undefined), the results for the Potency in test [4], in test [2] and in [5] were 0.55 µM (active), 23.7 µM (active) and 15 µM (active), respectively. Further, the Potency entry with Papain (Carica papaya) was “inactive”.
As for `O=C1Nc2ccc(Cl)cc2[C@@](C#CC2CC2)(C(F)(F)F)O1`, the Potency in test [4] was 27.5 µM (active); in test [3] it was 17.4 µM (active); in test [2] it was 18.6 µM (active). In addition, the Potency entry in test [7] and in [6] was “inactive” in each case.
Regarding `Cc1cc(N)c2ccccc2[n+]1CCCCCCCCCC[n+]1c(C)cc(N)c2ccccc21`, the Potency in [4] is 5.35 µM (active); with Papain (Carica papaya) it was 15.8 µM (active); in test [2], 2.9 µM (active); in test [5], 3.25 µM (active). In addition, in test [3], the Potency entry was “inactive”.

The values above are taken from PubChem BioAssay (NCATS).
